# Compound activity: PubChem BioAssay, several laboratories
# A selection: hits, their analogues and other compounds. The true share with any hit is near 7.2%.
# SUMO Mot1 rescue: yeast Mot1-301 growth rescue at high temperature, primary screen, SUMOylation pathway inhibitor project, S. cerevisiae, ATP luminescence, 38.5C; growth rescue, % at 18.8 µM; 1% of 320,000 active; S. cerevisiae Mot1-301 growth rescue; percent above DMSO median, 100 means doubled;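 active means every valid replicate shows activation above 250% relative to neutral control wells; inactive means the rest, any valid replicate at or below 250%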;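 further: OY570 slx delta 5 strain wells were the positive control but not used for scaling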
# VLA-4 inh: inhibition in human VLA-4 binding assay, primary screen, VLA-4 allosteric modulator project, MLPCN library, flow cytometry, VLA-4 expressing cells; Integrin alpha-4 (Homo sapiens), P13612; ligand binding flow cytometry; inhibition, % (about 7 µM as worked out from the volumes in the protocol); 0.2% of 330,000 active; AID 2557, 2010; in the data active means inhibition above about 50%
# ALR H2O2 inh: inhibitors of human ALR sulfhydryl oxidase, primary screen, biochemical, H2O2 detection, HRP-luminol luminescence, single point. FAD-linked sulfhydryl oxidase ALR (Homo sapiens), P55789. purified ALR, DTT oxidation. inhibition, % (test concentration not listed). 3.8% of 290,000 active;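 active means mean replicate inhibition above about 79%, with every replicate also reaching it, limit read from the data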
# Bfl-1 A1 inh: caspase 3/7 activation in MEF A1-2A-BIM cells, primary screen, A1 inhibitor project, cell-based, luminescence, HTS; Caspase-Glo 3/7 luminescence, 3 h; percent of clofoctol response, vehicle zero; caspase activation, % (concentration not given with the values); 0.066% of 330,000 active;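 active means over half of replicate activation scores above 10%, or exactly half above 10 with the replicate mean above 10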
# AHR act: AHR activators, primary screen, cell-based, luminescence, luciferase reporter, human; activation, % at 5 µM; AID 2796, 2010; AHR-responsive luciferase reporter cells; Aryl hydrocarbon receptor (Homo sapiens), P35869; 2.5% of 320,000 active; in the data active means activation above about 47%;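 further: 0% = vehicle wells and 100% = reference agonist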
# Target sequence (P35869 whole entry, looked up): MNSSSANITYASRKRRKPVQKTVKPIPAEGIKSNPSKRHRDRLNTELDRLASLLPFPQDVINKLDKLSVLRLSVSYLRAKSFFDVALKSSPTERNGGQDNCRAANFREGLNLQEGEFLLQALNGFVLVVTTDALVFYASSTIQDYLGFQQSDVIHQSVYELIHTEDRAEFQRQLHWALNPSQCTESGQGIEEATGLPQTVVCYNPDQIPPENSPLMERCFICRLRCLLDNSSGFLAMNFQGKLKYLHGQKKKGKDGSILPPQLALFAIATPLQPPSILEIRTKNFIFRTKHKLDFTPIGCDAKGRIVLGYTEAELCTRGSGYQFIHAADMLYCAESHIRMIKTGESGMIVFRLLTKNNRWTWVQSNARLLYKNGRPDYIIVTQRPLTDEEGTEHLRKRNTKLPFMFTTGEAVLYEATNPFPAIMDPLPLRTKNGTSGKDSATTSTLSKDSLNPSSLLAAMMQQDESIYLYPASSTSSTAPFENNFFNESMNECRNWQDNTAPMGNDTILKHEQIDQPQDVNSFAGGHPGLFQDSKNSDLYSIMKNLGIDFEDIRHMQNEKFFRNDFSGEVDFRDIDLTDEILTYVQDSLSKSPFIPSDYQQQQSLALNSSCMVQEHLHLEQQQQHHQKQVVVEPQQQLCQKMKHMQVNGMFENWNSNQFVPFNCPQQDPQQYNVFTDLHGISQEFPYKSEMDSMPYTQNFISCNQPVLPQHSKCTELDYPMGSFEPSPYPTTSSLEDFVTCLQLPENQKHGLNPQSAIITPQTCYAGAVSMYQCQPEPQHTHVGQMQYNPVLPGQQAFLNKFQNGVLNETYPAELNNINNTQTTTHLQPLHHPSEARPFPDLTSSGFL
# Efflux pump mplx: inhibitors of Candida efflux pumps in yeast, primary screen, S. cerevisiae, Nile Red, multiplex; 0.44% of 330,000 active; AID 485275, 2010; inhibition, % at 10 µM; S. cerevisiae Candida pump triplex;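 active means plate passing quality check with inhibition over a set limit, or well fluorescence over plate mean plus 4 SD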;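 further: Nile Red retained in pooled yeast measured as flow cytometry median fluorescence; 0% = buffer negative control and 100% = Enniatin B positive control; higher means more Nile Red kept so more efflux inhibition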
# Active calls of the source: *; i = inactive; u = inconclusive; x = no result given.
SMILES,SUMO Mot1 rescue,VLA-4 inh,ALR H2O2 inh,Bfl-1 A1 inh,AHR act,Efflux pump mplx
Cc1onc(-c2ccccc2)c1C(=O)N/N=C/c1cccc(O)c1,-21,10,25,1,27,0
COC(=O)c1ccc(/C=N/Nc2nc(-c3ccc(C)cc3)cs2)cc1,21,-6,x,0,28,0
CCOC(=O)Cn1c(=S)[nH]c2c(oc3ccc(Cl)cc32)c1=O,x,1,96*,1,4,0
C=CCn1c(N)cc(=O)nc1SCC(=O)Nc1ccc(C)cc1,-11,8,99*,1,6,0
CCN(CC)CCn1c2c(c(SCC(=O)Nc3nc(C)cs3)nc1=O)CCCC2,10,-5,98*,0,-2,0
CC[C@@]1(C(=O)OC)N[C@H](CN(C)C(=O)c2ccc(F)cc2)[C@@H]2C(=O)N(C)C(=O)[C@@H]21,x,21,x,x,-1,0
O=C(O)C1CC=CCC1C(=O)Nc1ccccc1Cl (stereo not drawn),1,8,-17,1,1,0
COC(=O)CNc1nc(-c2ccccc2F)nc2ccccc12,-9,1,11,-1,3,0
O=C(CN1C(=O)c2cccc3cccc(c23)C1=O)NCCN1CCOCC1,24,4,-6,0,0,0
CCc1ccc(/C=N\NC(=O)c2ccc(Br)o2)s1,16,4,-5,-4,32,0
Cc1cccc(Nc2nnc(SCC(=O)Nc3ccc(C(=O)O)cc3)s2)c1,-10,0,94*,-3,0,0
O=C(CSc1ccc(F)cc1)N1CCC(c2nc3ccccc3s2)CC1,129,0,0,-2,4,0
COc1ccc(C(=O)Nc2ccccc2C(=O)Nc2cc(C)ccn2)cc1,51,8,-2,-6,56*,0
CCOC(=O)N1CCN(C(=O)c2cc3cc(F)ccc3[nH]2)CC1,-15,2,-13,0,58*,0
O=C(NN1C(=O)/C(=C/c2cccs2)SC1=S)c1ccncc1,-7,8,-34,-1,-1,0
O=C(NC(=S)Nc1ccccc1Cl)c1ccco1,355*,13,0,-2,8,0
O=C(O)COn1c(-c2ccc(Cl)cc2)nc2ccc(Cl)cc21,0,9,26,-1,67*,0
O=C1CC2(CCN(C(=O)c3c(F)cccc3Cl)CC2)Oc2ccccc21,-5,13,-3,0,0,0
Cn1c(=O)n(C)c2cc(NS(=O)(=O)c3cccs3)ccc21,8,5,-1,0,0,0
O=C(CCc1nnc2ccc(N3CCCC3)nn12)Nc1ccc(F)cc1F,-12,4,x,1,-1,0
COc1cc(NC(=O)CSc2nnc3c(n2)[nH]c2ccc(S(=O)(=O)NC(C)C)cc23)cc(OC)c1OC,0,-2,-11,1,1,0
COc1cccc(NC(=S)NNC(=O)C(C)n2nc(C)c([N+](=O)[O-])c2C)c1 (stereo not drawn),23,4,84*,1,0,0
COc1ccc(C(=O)CC(=O)C(=O)Nc2ccc(OC)c(Cl)c2)cc1,416,14,-31,1,1,0
O=C(C1CCC1)N1CCN(S(=O)(=O)c2ccccc2)CC1,366,-1,x,0,5,0
CC(C)(C)NC(=O)CCN(/N=C/c1ccccc1F)C1=NS(=O)(=O)c2ccccc21,312*,-4,3,0,3,0
SMILES,SUMO Mot1 rescue,VLA-4 inh,ALR H2O2 inh,Bfl-1 A1 inh,AHR act,Efflux pump mplx
CC(Oc1ccc(Cl)cc1)C(=O)N(C)CC(=O)Nc1ccc(N2CCOCC2)cc1 (stereo not drawn),1,-11,93*,0,1,-2
O=C(c1cccc(F)c1)N1CCC(c2nc3ccccc3s2)CC1,-6,3,100*,-1,10,0
Cc1cc(Cl)c(S(=O)(=O)N2CCN(c3ccccn3)CC2)cc1OCC(=O)NC1CCCCC1,16,1,-5,1,3,0
Cc1cc(N2C(=O)C(O)=C(C(=O)c3ccc(C)o3)C2c2ccc([N+](=O)[O-])cc2)no1 (stereo not drawn),1,3,97*,1,1,0
NS(=O)(=O)c1ccc(CCNc2nc3c(-c4cccc(F)c4)nnn3c3ccccc23)cc1,546*,x,-5,0,37,-9
CCCc1ccc2oc(C(=O)NCCc3cnn(C)c3)c(C)c2c1,-13,15,6,-2,49*,0
COC(=O)CCc1ccc(O)cc1,-9,3,14,0,0,0
C/C(CCC1CC(C)OC1=O)=N/Nc1nc(-c2ccccc2)cs1 (stereo not drawn),41,9,98*,-1,103*,0
NC(=O)c1c(NC(=O)Cc2ccccc2)sc2c1CCN(Cc1ccccc1)C2,0,0,x,-1,-5,0
CCN1/C(=C\C(=S)Nc2ccccc2)Sc2ccccc21,-6,-7,x,0,9,0
O=C(CSc1n[nH]c(-c2cccs2)n1)NCc1ccc2c(c1)OCO2,-8,-16,14,0,58*,0
COc1cccc(N/C(SCc2cccc([N+](=O)[O-])c2)=C(/C#N)C(N)=O)c1,7,10,99*,-1,3,0
Cc1nc(NC(=O)CSc2ccc(-c3nc4ccccc4[nH]3)cn2)sc1C,-6,-10,99*,-5,42,0
CCN(CC)C(=O)N1c2ccccc2Sc2ccccc21,3,10,u,0,-2,0
CNC(=S)NNC(=O)c1cccn(Cc2ccc(Cl)cc2Cl)c1=O,336*,3,22,0,2,0
CCc1ccc(S(=O)(=O)NCCc2cn3ccc(C)cc3n2)s1,141,12,-1,0,2,0
Cn1ccnc1SCc1cccc([N+](=O)[O-])c1,1,28,98*,1,4,0
COC(=O)c1oc2ccccc2c1N,-23,-2,-5,0,77*,0
Nc1cc(=O)[nH]c(SCC(=O)Nc2ccc(Cl)c(Cl)c2)n1,4,34,-7,0,0,0
CN(Cc1ccccc1)S(=O)(=O)c1cccc2nsnc12,-7,-5,0,0,-6,0
